Results as given in ChEMBL document CHEMBL4513216, “Probing the Open Global Health Chemical Diversity Library for Multistage-Active Starting Points for Next-Generation Antimalarials” (ACS Infect Dis, 2020).
Among all 69,000 compounds or so, about 8,600 (12%) showed an effect of 50% or more. This excerpt belongs to a sample that is enriched for strong results.

system: Plasmodium berghei; assay: Screen against P. berghei liver stage (PbLuc), transformed with Luciferase, at 10uM; assay type: functional, HepG2; settings: tested at 10 uM

Compound	INHIBITION [%]
CCOc1ccccc1CCn1cc2[nH]cccc-2c1=O	41.5
O=C(Cc1ccccn1)N1CCN(C(=O)CC2CCCCC2)CC1	13.6
CCOc1ncccc1NC(=O)N1CCOCC1C (stereo unspecified)	52.2
CCCc1nc(N[C@H]2COC[C@@H]2N2CCCC2)c2cnn(C)c2n1	25.8
O=C1CCC(CCC(=O)N2CCC2c2cccs2)=NN1 (stereo unspecified)	11.2
CC(C)c1nnc2n1CCN(CC(=O)N1CCc3sccc3C1)C2	-12.915
N#Cc1ccccc1CN1C[C@H]2CC[C@@H](C1)N(CC1CCC1)C2=O	42.6
CC(=O)N1CCC(NC(=O)c2ccc3c(c2O)OC(C)(C)C3)CC1	48.2
CCCc1nn(Cc2ccc(Br)s2)c(=O)o1	40.5
CCCC(=O)N1CCN(CC(O)COCC)CC1 (stereo unspecified)	-2.53
Cc1cnc(NCc2cnn(C)c2)nc1-c1cnn(C)c1	61.2
Cn1ncc2c1C(COCC1CC1)CN(c1ncc(F)cn1)C2 (stereo unspecified)	7.67
Nc1ncnc2nc(C3CCN(C(=O)Cc4ccccc4)C3)ccc12 (stereo unspecified)	6.3535
O=C(Nc1nc2c(s1)CN(S(=O)(=O)C1CC1)CC2)Nc1ccccc1F	64.5
Cc1nn(C)c(Cl)c1C1CCCN1Cc1cn2ccsc2n1 (stereo unspecified)	24.8
O=C(c1c[nH]cn1)N1CCCn2c(CN3CCCCC3)nnc2C1	-56.3
CC(=O)c1cc2ncc(C(=O)NC3CCCCC3)cc2[nH]1	-25.1
CCOC1COC2(CCN(C(=O)c3cccc(C)n3)CC2)C1 (stereo unspecified)	63.3
Cn1ncc(N2CCC(CNC(=O)[C@@H](N)C3CCCCC3)CC2)cc1=O	8.53
c1ccc2c(CC3CN(Cc4nccs4)CCO3)cccc2c1 (stereo unspecified)	53.3
CO[C@H]1C[C@@H](O)C12CCN(CCCOc1ccc(C(N)=O)cc1)CC2	33.7
CCn1cc(-c2cc(-c3cc(CN(C)C)cs3)nc(N)c2C#N)c(C)n1	76.6

Compound	INHIBITION [%]
Cc1csc(C(=O)N2CCC(O)(CN3CCc4ccccc4C3)C2)c1 (stereo unspecified)	76.8
Cn1cc(N2CCC3(CCN(C(=O)[C@H]4CCCO4)C3)C2=O)cn1 (stereo partly specified)	12.7
Cc1cc(CN2C[C@@H]3COC[C@H](C(=O)N4CCCCO4)[C@@H]3C2)no1	21.8
CSc1ccc(CCNC(=O)Cc2c(C)n[nH]c2C)cc1	40.3
CS(=O)(=O)N1CCOCC2(CN(Cc3ccco3)CCO2)C1 (stereo unspecified)	3.47
NC(=O)NC1CCN(Cc2ccc(Br)c(F)c2)CC1	1.45
COC(=O)CN1CCC(C(=O)c2cc(F)ccc2F)CC1	15.3
CCN(CC)C(=O)C1CCN(C(=O)Nc2cccnc2OC)CC1	22.6
Cc1noc(C)c1CN1C[C@@H]2COC[C@@H](CC(=O)N3CCCO3)[C@@H]2C1	-0.388
Cn1cc(S(=O)(=O)N(CC(F)(F)F)C2CC2)cc1C(N)=O	-29.2
CCOc1ccc(Cl)c(C(=O)N2CCN(c3ncccn3)CC2)n1	1.78
COCCCNC(=O)CCn1ncc2c(Cl)cccc21	20.9
COCC(=O)NCc1cc(=O)n2c(n1)CN(Cc1ccco1)CCC2	47.5
CCCc1nc(N2CC[C@@H](c3ccc4c(c3)OCO4)[C@H](O)C2)no1	19.4
Cc1nonc1CC(=O)N1C[C@H]2CC[C@@H](C1)N(Cc1ccccc1)C2=O	0.139
O=S(=O)(c1cccnc1)N1CCN(CCn2ccnc2)CC1	-0.113
Cc1c(-c2ccccc2)ncn1CCCNc1cccnc1	22.7
CCN(Cc1ccncc1)CC1(O)CCN(C(=O)c2cccc(C)c2)C1 (stereo unspecified)	-9.32
c1ccc(-c2nc(CCNC3CCOC4(CCOCC4)C3)no2)cc1 (stereo unspecified)	-6.34
CN(C)Cc1cncc2c1CCN(Cc1ccoc1)C2	24.9
COCCCC(=O)N(CCC(=O)O)Cc1ccc(F)c(F)c1	23.1
O=C(COc1cccc(Cl)c1)N1CCOCC(O)(CN2CCCC2)C1 (stereo unspecified)	-18.9

Compound	INHIBITION [%]
CN1CC(c2cc(O)nc(NCc3ccc(Cl)cc3)n2)CC1=O (stereo unspecified)	-17.7
O=C(NCC1CCCO1)c1csc(Cc2ccccc2)n1 (stereo unspecified)	-87.7
Cc1cnc(-c2nc(C3CCN(Cc4ccccc4C)CC3)no2)cn1	19.36
CC(NC(=O)CCOc1cccc(F)c1)c1nnc2n1CCC2 (stereo unspecified)	33.7
CNc1nc(C2CCCCN2C(=O)COC)nc2c1CN(C)CC2 (stereo unspecified)	38.2
CNc1cccc(C2CCN(C(C)=O)CC2)n1	-9.51
Cc1cnn(CCNCC(O)COc2ccc(C#N)cc2)c1 (stereo unspecified)	26.3
CCCN1C[C@H](NC(=O)c2ccccc2F)[C@@H](c2ccc(OC)cc2)C1	54.4
CCN1CC2(CCCCN2C(=O)c2ccsc2)CC1=O (stereo unspecified)	-8.51
COc1ccccc1OCCCN1CC=C(c2cnn(C)c2)CC1	30.1
COCCNC(=O)c1ccoc1CN1c2ccccc2CC1C (stereo unspecified)	20.9
COc1cccc(CC(=O)NCc2cnc(C)nc2C2CCCN2C)c1 (stereo unspecified)	36.7
Nc1ccc(C(=O)N2CCC(Oc3cccc(C(F)(F)F)c3)CC2)cn1	29.8
CCc1nc(CN(C)C2CCN(CC(F)(F)F)C2)no1 (stereo unspecified)	4.71
Cc1ccc(CN2CCCC3(COCCN(Cc4c[nH]nn4)C3)C2)s1 (stereo unspecified)	65.6
O=C(CNC(=O)N1CCc2c([nH]c3ccc(Cl)cc23)C1)NCCCO	4.25
O=C(N1CCOCC1)N1CCN(CC(O)c2ccc(F)cc2)CC1 (stereo unspecified)	-11.4
COc1ccc(C(NCc2cccc(O)c2)C2CC2)cc1 (stereo unspecified)	3.84
CCNC(=O)c1ccc2ccc(N(CC)CC)n2c1	55.6
CCc1cnc(N)nc1NCCc1ccc(OC)cc1OC	58.05
CC(SCC(=O)N(C)CC(=O)NC1CC1)c1ccccc1F (stereo unspecified)	85.7
Cc1nc(C(C)C)sc1C(=O)NCCn1nc2ccccn2c1=O	-22.5

Compound	INHIBITION [%]
c1ccc(-c2nc3c(c(NCCn4ccnn4)n2)CCNCC3)nc1	-3.01
O=C(NCCc1nc(C2CC2)no1)[C@H]1CNC[C@H](C(=O)N2CCCC2)C1	-31.3
COCCN(Cc1sccc1C)C(=O)c1c(O)cccc1F	-15.6
CCn1ccc(-c2cc(C(=O)O)n3nc(C)c(Cl)c3n2)n1	12.3
Cc1nc(CC(=O)N2CCn3c(nnc3C(C)C)C2)cs1	18.15
COc1cccc(OC)c1CNC(Cc1ccsc1)c1ccc(C)cn1 (stereo unspecified)	84.2
COc1cccc(CNC(=O)c2nc3c(o2)CN(S(C)(=O)=O)C3)c1	52.6
Cn1cncc1CN1CCCC1c1cncc(Oc2ccc(Cl)cc2)n1 (stereo unspecified)	96.6
CCOc1c(F)cccc1C(=O)N(C)CCn1cccn1	-27.6
Cc1ncnc2c1CCN(CC(=O)N(C)C)CC2	53
COCC(=O)N1CCN(S(=O)(=O)c2ccccc2)[C@@H](C(=O)OC)C1	-33
CCCOCC1CCN(C(=O)c2cnc(-c3cccnc3)nc2O)C1 (stereo unspecified)	-27.3
COc1ccc(-c2nccc(C3CCCN3C)n2)cc1 (stereo unspecified)	16.5
Cc1nn(Cn2ccc(C(=O)N3CCC(C)CC3)n2)c(C)c1Cl	-20.8
Cc1n[nH]c(C2CN(C(=O)CCc3ccco3)CCO2)n1 (stereo unspecified)	-29.2
Fc1cccc(CN2CCOCC3(CCN(C4CCOCC4)C3)C2)c1 (stereo unspecified)	58.1
Cc1ccc2cccc(S(=O)(=O)N(C)CC3CCN(C)C3)c2n1 (stereo unspecified)	16
Cn1nccc1CNC(=O)C1CCCCC1	33
Cc1ccccc1-c1cncc(C2CCN(CCO)CC2)n1	38.2
CCN1CC(C(=O)NC(C)(C)C(=O)OC)CC1=O (stereo unspecified)	-10.3
c1cnc(N2CCOCC3(CN(Cc4ccsc4)CCO3)C2)nc1 (stereo unspecified)	-47.5
Fc1ccc(CN2CCCC3(COCCN(Cc4c[nH]nn4)C3)C2)cc1 (stereo unspecified)	61.5

Compound	INHIBITION [%]
CC(C)COCc1cncc2c1CCN(C(=O)c1cscn1)C2	18.6
Cn1nc2c(c1NC(=O)c1ccc(C3CCCN3C3CCC3)s1)CCC2 (stereo unspecified)	15.4
O=C(CCN1CCOC1=O)N(Cc1ccncc1)CC1CCCO1 (stereo unspecified)	15.7
COc1ccccc1C1(CNc2snc(Cl)c2C#N)CCOCC1	53.4
Cc1ccc2c(c1)N(C(=O)c1cc[nH]c(=O)c1)CC(C)O2 (stereo unspecified)	19.3
Cc1ccccc1CN(C)C(=O)c1cc(C2CCCN2C)ccn1 (stereo unspecified)	34
Cc1nc(CN2CCCC(CCc3ccc(F)cc3F)C2)c[nH]1 (stereo unspecified)	33.5
Cc1ncc(-c2ccnc(N3CCN(C)CC3)n2)c(-c2cccnc2)n1	21.9
Cc1nc(C2NC3(CCCC3)C(=O)N2CC2CC2)cs1 (stereo unspecified)	47.7
c1ccc(CN2Cc3[nH]nc(COc4cccnc4)c3C2)nc1	25.8
CC(=O)c1cccc(OCCCC(=O)N(C)Cc2cnc(C)s2)c1	55.4
Cn1cc(Cl)cc1C(=O)N1CCN(CCc2cccs2)CC1	23.73
CCc1nnsc1-c1nc(C(C)C)nn1-c1ccc2c(c1)OCO2	12.4
COc1ccc(CNc2nc(C3CC3)nc3c(C)nn(C)c23)cc1	-26.1
Cc1[nH]ncc1C(=O)NCC1CCC2(CC1)OCCO2	32
OC1(Cn2ccnc2)CCN(C[C@]2(O)CCCN3CCCC[C@@H]32)CC1	28.8
COCCN(C)C(=O)c1ccccc1-n1cc(CN(C)C)cn1	-29.8
Cc1ccc(C(=O)NCCn2nc(-n3cncn3)ccc2=O)c(C)c1	16.5
